Reference: PubChem BioAssay AID1159580 (chemical genetic matrix, 2015)
Several values for one entry are separate records, joined by “and”; a condition that tells them apart may be missing. Identical values can stand only once. Hit rate of the full screen: of about 5,500 compounds, about 2,000 (36%) were called active. Roughly 18% stayed inconclusive and do not appear here. Rule as the data show it: active = normalized growth mostly below about 0.91 (no sharp cut-off); inconclusive = no clear call, values can overlap the other calls; inactive = mostly above about 0.92. This is one part of the list.

Experiment: chemical genetic growth profiling, strain panel (AID 1159580);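 also: tested at 20 µM; growth read once vehicle control cultures reached saturation at 30 °C; 1 = growth at the plate median or of vehicle wells; lower values mean less growth of the strain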
Details: S. cerevisiae deletion strains, growth OD

Measured: normalized growth

CC1OC(O[C@H]2/C=C/C=C/C=C/C=C/C=C/C=C/C=C/[C@H](C)[C@@H](O)[C@@H](C)[C@H](C)OC(=O)CC(O)CC(O)CCC(O)C(O)CC(O)C[C@]3(O)C[C@H](O)C(C(=O)O)C(C2)O3)C(O)[C@H](N)C1O (stereo partly drawn)
active: locus YAL021C, strain ccr4, stronger effect = lower value 0.0628 | locus YAL026C, strain drs2, stronger effect = lower value 0.059 | locus YBR171W, strain sec66, stronger effect = lower value 0.0768 | locus YCR088W, strain abp1, stronger effect = lower value 0.0609 | locus YDL005C, strain med2, stronger effect = lower value 0.0884 | locus YDR001C, strain nth1, stronger effect = lower value 0.0792 | locus YDR069C, strain doa4, stronger effect = lower value 0.0722 | locus YDR137W, strain rgp1, stronger effect = lower value 0.252 | locus YDR159W, strain sac3, stronger effect = lower value 0.696 | locus YDR195W, strain ref2 0.132 | locus YDR334W, strain swr1, stronger effect = lower value 0.115 | locus YDR335W, strain msn5, stronger effect = lower value 0.508 | locus YDR392W, strain spt3, stronger effect = lower value 0.07 | locus YEL003W, strain gim4, stronger effect = lower value 0.0549 | locus YEL037C, strain rad23, stronger effect = lower value 0.193 | locus YEL061C, strain CIN8 (second series), stronger effect = lower value 0.064 | locus YER016W, strain bim1, stronger effect = lower value 0.819 | locus YER111C, strain swi4, stronger effect = lower value 0.0759 | locus YER155C, strain BEM2 (second series), stronger effect = lower value 0.778 | locus YFR010W, strain ubp6, stronger effect = lower value 0.065 | locus YGL086W, strain mad1, stronger effect = lower value 1.07 [resistant] | locus YGL227W, strain vid30, stronger effect = lower value 0.0641 | locus YGL240W, strain doc1, stronger effect = lower value 0.856 | locus YGL253W, strain hxk2, stronger effect = lower value 0.0796 | locus YHR013C, strain ard1, stronger effect = lower value 1.38 [resistant] | locus YHR079C, strain IRE1, stronger effect = lower value 0.111 | locus YHR142W, strain chs7, stronger effect = lower value 0.843 | locus YJL092W, strain hpr5, stronger effect = lower value 0.0636 | locus YJL115W, strain asf1, stronger effect = lower value 0.893 | locus YJL129C, strain trk1, stronger effect = lower value 0.0757 | locus YKR026C, strain gcn3, stronger effect = lower value 0.0616 | locus YLL001W, strain dnm1, stronger effect = lower value 0.0851 | locus YLL026W, stronger effect = lower value 0.0668 | locus YLL041C, strain sdh2, stronger effect = lower value 0.0791 | locus YLR027C, strain aat2, stronger effect = lower value 0.0727 | locus YLR113W, strain HOG1, stronger effect = lower value 0.125 | locus YLR221C, strain rsa3, stronger effect = lower value 0.342 | locus YLR342W, strain FKS1, stronger effect = lower value 0.807 | locus YLR357W, strain rsc2, stronger effect = lower value 0.123 | locus YLR370C, strain arc18, stronger effect = lower value 0.112 | locus YLR384C, strain iki3, stronger effect = lower value 0.754 | locus YML120C, strain ndi1, stronger effect = lower value 0.0569 | locus YMR058W, strain fet3, stronger effect = lower value 0.0612 | locus YMR125W, strain sto1, stronger effect = lower value 0.0674 | locus YMR129W, stronger effect = lower value 0.0583 | locus YMR205C, strain PFK2, stronger effect = lower value 0.105 | locus YMR231W, strain pep5, stronger effect = lower value 0.881 | locus YNL071W, strain lat1, stronger effect = lower value 0.252 | locus YNL248C, strain rpa49, stronger effect = lower value 0.0699 | locus YNL322C, strain KRE1 (second series), stronger effect = lower value 0.092 | locus YOR001W, strain rrp6, stronger effect = lower value 0.0632 | locus YOR080W, strain dia2, stronger effect = lower value 0.389 | locus YOR231W, strain MKK1, stronger effect = lower value 0.109 | locus YOR290C, strain snf2, stronger effect = lower value 0.0611 | locus YPL078C, strain atp4, stronger effect = lower value 0.157 | locus YPL106C, strain sse1, stronger effect = lower value 0.319 | locus YPL240C, strain hsp82, stronger effect = lower value 0.108 | locus YPL256C, strain CLN2, stronger effect = lower value 0.122
0.993 (inactive) and 0.102 (active): locus YJL095W, strain BCK1, stronger effect = lower value
inactive: locus YAL030W, strain snc1, stronger effect = lower value 0.995 | locus YBL061C, strain skt5, stronger effect = lower value 1 | locus YBR009C, strain hhf1, stronger effect = lower value 0.987 | locus YBR021W, strain FUR4, stronger effect = lower value 1.02 | locus YBR023C, strain chs3, stronger effect = lower value 0.957 | locus YBR229C, strain ROT2, stronger effect = lower value 0.996 | locus YBR231C, strain swc5, stronger effect = lower value 0.912 | locus YBR279W, strain paf1, stronger effect = lower value 0.984 | locus YCL011C, strain gbp2, stronger effect = lower value 1 | locus YCL016C, strain dcc1, stronger effect = lower value 0.996 | locus YCL029C, strain bik1, stronger effect = lower value 1.02 | locus YCL069W, strain vba3, stronger effect = lower value 0.977 | locus YDL035C, strain GPR1, stronger effect = lower value 1 | locus YDL040C, strain nat1, stronger effect = lower value 1.01 | locus YDL074C, strain BRE1, stronger effect = lower value 1.03 | locus YDL101C, strain DUN1, stronger effect = lower value 1 | locus YDL134C, strain PPH21, stronger effect = lower value 0.986 | locus YDL185W, strain tfp1, stronger effect = lower value 1.04 | locus YDL192W, strain arf1, stronger effect = lower value 1.01 | locus YDR101C, strain arx1, stronger effect = lower value 1.06 | locus YDR162C, strain NBP2, stronger effect = lower value 0.974 | locus YDR297W, strain sur2, stronger effect = lower value 0.981 | locus YDR318W, strain mcm21, stronger effect = lower value 0.999 | locus YDR388W, stronger effect = lower value 1.02 | locus YDR502C, strain sam2, stronger effect = lower value 1.01 | locus YEL061C, strain CIN8, stronger effect = lower value 1.01 | locus YER015W, strain faa2, stronger effect = lower value 1 | locus YER110C, stronger effect = lower value 1.01 | locus YER155C, strain BEM2, stronger effect = lower value 1 | locus YER167W, strain BCK2, stronger effect = lower value 1.01 | locus YGL078C, strain dbp3, stronger effect = lower value 1 | locus YGL167C, strain pmr1, stronger effect = lower value 1.05 | locus YGL173C, strain kem1, stronger effect = lower value 0.982 | locus YGL248W, strain PDE1, stronger effect = lower value 0.964 | locus YGR135W, strain pre9, stronger effect = lower value 0.997 | locus YGR229C, strain SMI1, stronger effect = lower value 0.904 | locus YGR252W, strain gcn5, stronger effect = lower value 0.952 | locus YHR027C, strain rpn1, stronger effect = lower value 0.991 | locus YHR079C, strain IRE1 (second series), stronger effect = lower value 1.01 | locus YHR094C, strain hxt1, stronger effect = lower value 1.01 | locus YHR129C, strain ARP1, stronger effect = lower value 1.01 | locus YHR200W, strain rpn10, stronger effect = lower value 1.02 | locus YIL066C, strain RNR3, stronger effect = lower value 0.996 | locus YIL073C, strain SPO22, stronger effect = lower value 1.11 | locus YIL125W, strain kgd1, stronger effect = lower value 1.01 | locus YIR030C, strain dcg1, stronger effect = lower value 1.01 | locus YJL095W, strain BCK1 (second series), stronger effect = lower value 1 | locus YJL134W, strain LCB3, stronger effect = lower value 1.01 | locus YJL154C, strain vps35, stronger effect = lower value 0.987 | locus YJL164C, strain tpk1, stronger effect = lower value 0.996 | locus YJL166W, strain qcr8, stronger effect = lower value 0.987 | locus YJL168C, strain set2, stronger effect = lower value 1.01 | locus YJL187C, strain SWE1 (second series), stronger effect = lower value 0.99 | locus YJR043C, strain POL32, stronger effect = lower value 0.95 | locus YJR066W, strain TOR1, stronger effect = lower value 1.01 | locus YJR075W, strain HOC1, stronger effect = lower value 1.03 | locus YKL009W, strain mrt4, stronger effect = lower value 0.963 | locus YKL068W, stronger effect = lower value 0.997 | locus YKL085W, strain MDH1 (second series), stronger effect = lower value 1 | locus YKL085W, strain MDH1, stronger effect = lower value 1 | locus YKL160W, strain elf1, stronger effect = lower value 0.975 | locus YKR001C, strain vps1, stronger effect = lower value 1.04 | locus YKR091W, strain srl3, stronger effect = lower value 1.01 | locus YLR039C, strain RIC1, stronger effect = lower value 1.07 | locus YLR058C, strain SHM2, stronger effect = lower value 0.984 | locus YLR102C, strain apc9, stronger effect = lower value 1.02 | locus YLR258W, strain gsy2, stronger effect = lower value 0.981 | locus YLR262C, strain YPT6 (second series), stronger effect = lower value 0.936 | locus YLR262C, strain YPT6, stronger effect = lower value 1.07 | locus YLR268W, strain sec22, stronger effect = lower value 1.06 | locus YLR320W, strain mms22, stronger effect = lower value 0.917 | locus YLR330W, strain CHS5, stronger effect = lower value 1.02 | locus YLR342W, strain FKS1 (second series), stronger effect = lower value 1.04 | locus YLR371W, strain rom2, stronger effect = lower value 1.03 | locus YLR418C, strain cdc73, stronger effect = lower value 0.973 | locus YML016C, strain PPZ1, stronger effect = lower value 0.986 | locus YML032C, strain rad52, stronger effect = lower value 0.996 | locus YML124C, strain tub3, stronger effect = lower value 1.01 | locus YMR078C, strain ctf18, stronger effect = lower value 1.02 | locus YMR223W, strain ubp8, stronger effect = lower value 0.992 | locus YMR263W, strain SAP30, stronger effect = lower value 1 | locus YMR307W, strain GAS1, stronger effect = lower value 0.768 | locus YNL067W, strain RPL9B, stronger effect = lower value 0.982 | locus YNL153C, strain GIM3, stronger effect = lower value 0.994 | locus YNL183C, strain NPR1, stronger effect = lower value 0.994 | locus YNL209W, strain ssb2, stronger effect = lower value 0.993 | locus YNL233W, strain BNI4, stronger effect = lower value 0.982 | locus YNL250W, strain rad50, stronger effect = lower value 1 | locus YNL271C, strain bni1, stronger effect = lower value 1.01 | locus YNL298W, strain CLA4, stronger effect = lower value 1.01 | locus YNL307C, strain MCK1, stronger effect = lower value 1.03 | locus YNR049C, strain mso1, stronger effect = lower value 0.991 | locus YNR052C, strain pop2, stronger effect = lower value 0.983 | locus YOL012C, strain htz1 0.984 | locus YOL147C, strain pex11, stronger effect = lower value 1.01 | locus YOR061W, strain CKA2, stronger effect = lower value 1.01 | locus YOR069W, strain VPS5, stronger effect = lower value 0.994 | locus YOR070C, strain gyp1, stronger effect = lower value 0.971 | locus YOR083W, strain WHI5, stronger effect = lower value 0.956 | locus YOR106W, strain vam3, stronger effect = lower value 0.983 | locus YOR136W, strain idh2, stronger effect = lower value 1.02 | locus YOR144C, strain elg1, stronger effect = lower value 1.01 | locus YOR184W, strain ser1, stronger effect = lower value 1 | locus YOR265W, strain rbl2, stronger effect = lower value 0.987 | locus YOR270C, strain vph1, stronger effect = lower value 0.792 | locus YOR316C, strain cot1, stronger effect = lower value 1.02 | locus YPL051W, strain arl3, stronger effect = lower value 1 | locus YPL241C, strain CIN2, stronger effect = lower value 1.01 | locus YPR119W, strain clb2, stronger effect = lower value 1.01 | locus YPR141C, strain kar3, stronger effect = lower value 1.01 | locus YPR163C, strain tif3, stronger effect = lower value 1.03 | locus YPR167C, strain met16, stronger effect = lower value 1.03 | strain wtn01, stronger effect = lower value 1.07
1.01 (inactive) and 0.099 (active): locus YHR030C, strain SLT2, stronger effect = lower value
